Assay results from PubChem BioAssay (NCATS).
Results filed as inconclusive are left out. The source made the active and inactive calls. Unless noted, the call rests on the fitted dose curve; in most records, active means well fitted curve in the direction sought with a large enough effect; inconclusive means small, poorly fitted or top-dose-only effect, or another doubt; inactive means no such curve, though single readings can be large; an effect the other way counts as inactive or inconclusive.

Experiments:
[1] = AP1 Signaling Pathway (AID 357; active means well fitted curve in either direction with a large enough effect, not every such curve was filed as active;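 further: ME-180 reporter cells stimulated with EGF at its EC50 level; on the % scale 0 is the no-effect control and ±100 the full control effect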); details: ME-180 AP-1-bla reporter, EGF-induced, beta-lactamase ratio, 5 h; at 38 µM (top of the series)
Outline: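 Cells are seeded overnight, exposed to compound titrations and an EC50 level of EGF for 5 hours at 37 °C, then loaded with CCF4 dye for 2.5 hours. Beta-lactamase activity under the AP-1 element is read as a blue/green ratio.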

[2] = biological target: Cytochrome P450 1A2 (Homo sapiens) (UniProt P05177); experiment: p450-cyp1a2 (AID 410; calls by dose curve; further: potency means the concentration at half of the fitted maximal effect)
Chain of Cytochrome P450 1A2 (Homo sapiens) (P05177 whole entry, looked up): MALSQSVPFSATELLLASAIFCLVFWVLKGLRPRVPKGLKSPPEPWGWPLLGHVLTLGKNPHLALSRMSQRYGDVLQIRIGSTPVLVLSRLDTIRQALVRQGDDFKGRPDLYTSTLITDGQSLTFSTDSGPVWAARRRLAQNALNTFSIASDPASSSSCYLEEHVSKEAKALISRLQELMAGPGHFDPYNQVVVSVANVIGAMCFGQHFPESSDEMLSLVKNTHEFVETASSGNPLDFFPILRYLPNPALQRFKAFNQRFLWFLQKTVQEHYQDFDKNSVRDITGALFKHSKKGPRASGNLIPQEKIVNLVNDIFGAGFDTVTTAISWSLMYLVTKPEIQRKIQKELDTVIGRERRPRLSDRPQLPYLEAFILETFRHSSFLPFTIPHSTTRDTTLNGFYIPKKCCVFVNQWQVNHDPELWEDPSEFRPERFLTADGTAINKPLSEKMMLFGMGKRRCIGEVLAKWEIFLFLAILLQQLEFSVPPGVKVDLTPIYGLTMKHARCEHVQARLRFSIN
Outline: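 O-Demethylation of luciferin 6' methyl ether by human CYP1A2 is monitored as luciferase luminescence. Substrate sits at Km (100uM); enzyme is 20nM. Values are scaled to 57 uM furafylline as maximal inhibition.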

[3] = NFAT Signaling Pathway (AID 444; active means well fitted curve in either direction with a large enough effect, not every such curve was filed as active;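 further: carbachol stimulus at about its EC50 of 1 µM final; on the % scale 0 is the no-effect control and ±100 the full control effect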); details: Jurkat NFAT-bla M1, carbachol, beta-lactamase ratio, 5 h; at 38 µM (top of the series)
Outline: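 Read-out: CCF4 FRET ratio (460 nm/530 nm) after 1 h RT dye loading, used for %activity and AC50 from titration series. Cells: Jurkat NFAT-β-lactamase/M1 line, treated with compound plus 1 uM carbachol for 5 h, 37 °C.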

[4] = Stat Signaling Pathway (AID 446; active means well fitted curve in either direction with a large enough effect, not every such curve was filed as active;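 further: ME-180 cervical cancer cells given 40 pM IL-6 alongside compound; SIE-controlled beta-lactamase reporter measured as 460/530 nm FRET emission ratio; on the % scale 0 is the no-effect control and ±100 the full control effect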); details: ME-180 (cervical carcinoma) SIE beta-lactamase reporter, IL-6 stimulated, 5 h; at 38 µM (top of the series)
Outline: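 Normalization used AC90 stimulation (300 pM IL-6) and AC90 inhibition (125 nM pan-JAK inhibitor at 40 pM IL-6). The underlying signal is SIE-driven beta-lactamase in ME-180 cells after 5 h IL-6 exposure with compound.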

[5] = biological target: Glucocorticoid receptor (Homo sapiens) (UniProt P04150); experiment: GR-GFP Redistribution (AID 450;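 active means compounds whose dose series gives a full or clear partial fitted curve of increased nuclear translocation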; further: potency means the concentration at half of the fitted maximal effect); details: U2OS GR-GFP nuclear translocation, laser cytometry, 2 h
Chain of Glucocorticoid receptor (Homo sapiens) (P04150 whole entry, looked up, the tested form may be a part): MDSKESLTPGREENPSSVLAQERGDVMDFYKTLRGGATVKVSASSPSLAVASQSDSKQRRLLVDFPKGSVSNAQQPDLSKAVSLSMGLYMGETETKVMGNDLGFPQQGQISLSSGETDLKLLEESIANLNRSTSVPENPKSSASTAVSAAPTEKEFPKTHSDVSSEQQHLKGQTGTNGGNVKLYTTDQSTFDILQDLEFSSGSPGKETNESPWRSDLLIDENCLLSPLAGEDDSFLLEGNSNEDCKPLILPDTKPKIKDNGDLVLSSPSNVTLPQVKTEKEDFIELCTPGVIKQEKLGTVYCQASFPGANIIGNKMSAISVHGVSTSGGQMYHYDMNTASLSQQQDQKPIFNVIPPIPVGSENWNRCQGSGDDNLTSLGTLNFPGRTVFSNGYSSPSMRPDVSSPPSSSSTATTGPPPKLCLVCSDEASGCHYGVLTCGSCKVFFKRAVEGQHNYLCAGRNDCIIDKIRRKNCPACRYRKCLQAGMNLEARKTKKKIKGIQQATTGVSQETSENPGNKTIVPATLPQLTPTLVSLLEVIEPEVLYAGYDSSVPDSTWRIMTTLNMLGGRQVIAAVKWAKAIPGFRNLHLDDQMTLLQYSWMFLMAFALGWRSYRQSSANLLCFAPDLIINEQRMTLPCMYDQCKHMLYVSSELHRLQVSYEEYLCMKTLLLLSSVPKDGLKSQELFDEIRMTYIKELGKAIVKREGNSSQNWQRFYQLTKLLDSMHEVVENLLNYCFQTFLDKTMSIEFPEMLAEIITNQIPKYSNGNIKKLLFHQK

[6] = biological target: Glucocorticoid receptor (Homo sapiens) (UniProt P04150); experiment: GR-EFC Redistribution (AID 451; calls by dose curve; further: potency means the concentration at half of the fitted maximal effect); details: CHO-K1 GR-EFC translocation, beta-gal luminescence, 2 h
Outline: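 Translocation of GR-ED fusion to nuclear EA restores b-gal, read by luminescence after 1 h room-temperature detection. Engineered CHO-K1 biosensor cells, 1,000/well, exposed 2 h at 37 C to titrations up to 46 uM final.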

[7] = biological target: 3',5'-cyclic-AMP phosphodiesterase 4B (Homo sapiens) (UniProt Q07343); experiment: qHTS Assay for Inhibitors of PDE-IV (AID 607; active means well fitted activation curve with a large enough effect in the main read-out, with a control signal flat, not every such curve was filed as active; further: % of control where 0% means no effect)
Chain of 3',5'-cyclic-AMP phosphodiesterase 4B (Homo sapiens) (Q07343 whole entry, looked up): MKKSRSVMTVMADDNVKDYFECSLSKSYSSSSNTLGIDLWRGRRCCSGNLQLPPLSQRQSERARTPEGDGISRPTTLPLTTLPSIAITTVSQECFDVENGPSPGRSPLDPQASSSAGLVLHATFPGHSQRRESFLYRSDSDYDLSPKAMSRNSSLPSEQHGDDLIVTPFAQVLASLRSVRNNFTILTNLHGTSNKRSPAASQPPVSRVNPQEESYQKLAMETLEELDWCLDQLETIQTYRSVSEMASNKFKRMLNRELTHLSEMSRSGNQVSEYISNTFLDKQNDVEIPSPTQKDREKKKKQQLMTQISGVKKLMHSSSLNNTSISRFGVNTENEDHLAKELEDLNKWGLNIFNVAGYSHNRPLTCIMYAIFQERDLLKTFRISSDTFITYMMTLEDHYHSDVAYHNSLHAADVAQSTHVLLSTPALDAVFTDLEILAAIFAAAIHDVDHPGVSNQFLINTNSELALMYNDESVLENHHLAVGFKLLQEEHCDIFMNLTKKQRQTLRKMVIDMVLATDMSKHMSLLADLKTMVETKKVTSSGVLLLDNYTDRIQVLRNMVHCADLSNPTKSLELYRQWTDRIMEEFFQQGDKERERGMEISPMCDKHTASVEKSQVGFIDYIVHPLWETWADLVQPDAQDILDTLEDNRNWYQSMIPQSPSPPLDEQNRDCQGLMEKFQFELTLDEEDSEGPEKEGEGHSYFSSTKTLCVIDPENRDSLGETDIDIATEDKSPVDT
Outline: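 HEK293 ACTOne cells with CNG channel (1000/well), endogenous PDE4; membrane potential dye, compounds up to 22.9 uM final. Fluorescence Ex 535/Em 590; RO 20-1724 (100 uM final) as reference.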

[8] = biological target: Guanine nucleotide-binding protein G(i) subunit alpha-1 (Homo sapiens) (UniProt P63096); experiment: qHTS Assay for Inhibitors of RGS12 GoLoco Motif Activity (Green Fluorophore) (AID 879);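 further: 0% = labeled peptide with Gαi1 and full inhibition = labeled peptide alone without protein; negative values mean loss of peptide binding seen as reduced polarization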
Outline: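 A drop in FITC polarization marked displacement of the FITC-tagged RGS12 GoLoco peptide (10 nM) from Gαi1 (50 nM). Compounds were incubated 10 min at room temperature in Tris pH 7.5 buffer containing 150 mM NaCl, 0.1 mM GDP and 0.05% NP40; unlabeled peptide titration served as control.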

[9] = biological target: Cytochrome P450 2C9 (Homo sapiens) (UniProt P11712); experiment: qHTS Assay for Inhibitors and Substrates of Cytochrome P450 2C9 (AID 883); further: potency means the concentration at half of the fitted maximal effect; nearly all actives have a fitted effect of over 60% in size
Chain of Cytochrome P450 2C9 (Homo sapiens) (P11712 whole entry, looked up): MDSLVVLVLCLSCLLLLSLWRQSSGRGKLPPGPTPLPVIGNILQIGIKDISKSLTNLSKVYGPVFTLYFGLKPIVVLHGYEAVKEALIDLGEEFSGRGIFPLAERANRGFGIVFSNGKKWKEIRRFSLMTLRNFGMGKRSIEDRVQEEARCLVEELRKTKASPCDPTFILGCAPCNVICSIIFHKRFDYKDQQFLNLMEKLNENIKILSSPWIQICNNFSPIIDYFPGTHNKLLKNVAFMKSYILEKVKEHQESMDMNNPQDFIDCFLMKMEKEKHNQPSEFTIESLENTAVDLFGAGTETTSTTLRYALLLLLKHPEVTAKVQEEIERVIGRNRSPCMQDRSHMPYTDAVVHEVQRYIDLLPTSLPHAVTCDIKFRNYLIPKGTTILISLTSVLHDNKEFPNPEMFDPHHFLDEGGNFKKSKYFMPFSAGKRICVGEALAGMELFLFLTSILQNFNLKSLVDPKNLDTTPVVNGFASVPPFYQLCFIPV
Outline: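 Luminescent read-out of deoxyluciferin hydroxylation, normalized to 57uM sulphaphenazole (AC100). Reaction: 10nM enzyme, 100uM Luciferin-H (equal to KM), 25mM KPO4, 10 min compound preincubation, then 60 min with NADPH regeneration, both at 37C.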

[10] = biological target: Cytochrome P450 3A4 (Homo sapiens) (UniProt P08684); experiment: qHTS Assay for Activators of Cytochrome P450 3A4 (AID 885); further: nearly all actives have a fitted effect of over 65% in size
Chain of Cytochrome P450 3A4 (Homo sapiens) (P08684 whole entry, looked up): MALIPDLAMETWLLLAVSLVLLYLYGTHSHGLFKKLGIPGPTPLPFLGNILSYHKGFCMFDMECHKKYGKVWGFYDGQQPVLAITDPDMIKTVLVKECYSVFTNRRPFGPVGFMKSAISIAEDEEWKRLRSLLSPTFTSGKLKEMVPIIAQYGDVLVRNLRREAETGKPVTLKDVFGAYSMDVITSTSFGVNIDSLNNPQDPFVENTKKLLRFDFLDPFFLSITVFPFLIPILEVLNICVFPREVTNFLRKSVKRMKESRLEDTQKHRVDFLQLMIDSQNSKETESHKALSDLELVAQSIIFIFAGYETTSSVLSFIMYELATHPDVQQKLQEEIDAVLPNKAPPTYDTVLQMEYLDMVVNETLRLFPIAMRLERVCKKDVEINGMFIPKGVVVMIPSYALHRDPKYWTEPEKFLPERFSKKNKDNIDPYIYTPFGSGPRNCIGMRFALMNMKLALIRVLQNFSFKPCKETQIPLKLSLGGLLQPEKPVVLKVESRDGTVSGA
Outline: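 Human CYP3A4 dealkylates Luciferin-PPXE to luciferin, which luciferase detection converts to light. Substrate was at its KM (25uM), buffer 200mM KPO4, reaction 60 min at RT.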

[11] = qHTS Assay for Identification of Small Molecule Agonists for Thrombopoietin (TPO) Signaling Pathway (AID 917); further: on the % scale 0 is the no-effect control and ±100 the full control effect
Outline: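 Cell-based luciferase reporter screen. Mouse Ba/F3 line stably expressing human TPO receptor; IL-3 removed overnight before plating. Co-treatment with compound and EC50 TPO (26 pM), 24 hrs at 37 C, then luminescence.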

[12] = biological target: Muscarinic acetylcholine receptor M1 (Rattus norvegicus) (UniProt P08482); experiment: qHTS Assay for Antagonists of Acetylcholine Muscarinic M1 Receptor: Measurement of IP-One Response (AID 944); further: nearly all actives have a fitted effect of over 75% in size
Chain of Muscarinic acetylcholine receptor M1 (Rattus norvegicus) (P08482 whole entry, looked up): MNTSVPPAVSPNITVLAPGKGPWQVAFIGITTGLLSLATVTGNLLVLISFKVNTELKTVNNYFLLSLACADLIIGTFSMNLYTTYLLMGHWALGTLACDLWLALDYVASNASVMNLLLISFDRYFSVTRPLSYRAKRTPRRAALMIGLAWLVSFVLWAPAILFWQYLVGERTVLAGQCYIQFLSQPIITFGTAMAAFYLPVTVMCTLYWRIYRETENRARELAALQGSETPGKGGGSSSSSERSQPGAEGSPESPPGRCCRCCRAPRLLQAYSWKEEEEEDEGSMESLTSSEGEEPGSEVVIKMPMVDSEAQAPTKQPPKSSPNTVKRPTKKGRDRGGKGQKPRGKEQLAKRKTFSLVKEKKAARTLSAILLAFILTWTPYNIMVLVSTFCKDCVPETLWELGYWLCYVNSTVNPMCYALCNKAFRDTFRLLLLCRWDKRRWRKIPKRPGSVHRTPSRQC
Outline: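 Antagonist mode with rat M1 receptor transfected into CHO cells. Compound is added first for 10 min, carbachol at its EC80 follows for 30 min, and lysis reagents then allow TR-FRET detection of accumulated IP1.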

[13] = biological target: Pyruvate kinase (Leishmania mexicana) (UniProt Q27686); experiment: qHTS Validation Assay for Inhibitors of Leishmania Mexicana Pyruvate Kinase (AID 945);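 further: 0% = DMSO only neutral control wells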
Chain of Pyruvate kinase (Leishmania mexicana) (Q27686 2-499 E452W): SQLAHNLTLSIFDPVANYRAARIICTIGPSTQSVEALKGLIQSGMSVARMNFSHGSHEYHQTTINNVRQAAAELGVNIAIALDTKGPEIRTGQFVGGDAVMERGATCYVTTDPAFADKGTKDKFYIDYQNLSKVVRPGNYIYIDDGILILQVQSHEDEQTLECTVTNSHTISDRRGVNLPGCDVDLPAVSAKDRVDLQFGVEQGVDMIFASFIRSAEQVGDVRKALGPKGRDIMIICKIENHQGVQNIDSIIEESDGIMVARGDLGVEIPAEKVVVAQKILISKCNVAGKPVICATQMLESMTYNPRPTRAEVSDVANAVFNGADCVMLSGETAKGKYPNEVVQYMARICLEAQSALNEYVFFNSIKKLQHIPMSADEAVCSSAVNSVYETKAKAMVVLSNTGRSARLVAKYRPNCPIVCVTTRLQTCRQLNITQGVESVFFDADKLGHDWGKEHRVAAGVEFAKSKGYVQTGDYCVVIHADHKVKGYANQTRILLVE
Outline: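 Compounds are tested as eight-point concentration series. Reactions contain 0.2 nM LmPYK E451W, 0.5 mM PEP, 0.1 mM ADP, 7 mM MgCl2 and 50 mM KCl at pH 7.2, run 1 h at room temperature, then read by PKLight luminescence.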

[14] = biological target: Pyruvate kinase PKM (Homo sapiens) (UniProt P14618); experiment: qHTS Assay for Activators of Human Muscle Pyruvate Kinase (AID 954; active means well fitted curve in the direction sought with a large enough effect, not every such curve was filed as active;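 further: 0% = uninhibited enzyme and -100% = no enzyme or full thiadiazolimine inhibition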)
Chain of Pyruvate kinase PKM (Homo sapiens) (P14618 whole entry, looked up): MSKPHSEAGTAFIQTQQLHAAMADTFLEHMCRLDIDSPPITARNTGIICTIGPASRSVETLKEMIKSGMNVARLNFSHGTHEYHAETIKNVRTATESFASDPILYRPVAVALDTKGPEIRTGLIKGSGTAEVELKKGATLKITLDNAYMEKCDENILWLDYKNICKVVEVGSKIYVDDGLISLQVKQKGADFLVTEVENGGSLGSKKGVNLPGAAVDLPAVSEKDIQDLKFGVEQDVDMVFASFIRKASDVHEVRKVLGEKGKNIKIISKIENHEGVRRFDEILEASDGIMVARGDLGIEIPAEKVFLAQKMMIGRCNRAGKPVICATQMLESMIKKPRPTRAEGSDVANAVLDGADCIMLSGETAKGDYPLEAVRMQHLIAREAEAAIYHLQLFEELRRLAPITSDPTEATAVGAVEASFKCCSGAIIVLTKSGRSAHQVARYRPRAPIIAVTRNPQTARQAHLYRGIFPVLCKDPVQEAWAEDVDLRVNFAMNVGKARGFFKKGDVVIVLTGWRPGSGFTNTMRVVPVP
Outline: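 Compound pinned into substrate mix (0.5 mM PEP, 0.1 mM ADP), then 0.1 nM PKM2 added; 1 h, RT. Stop/detection luciferase reagent added, luminescence read. Normalized to no-inhibition and no-enzyme or reference-inhibitor controls.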

[15] = biological target: Alpha-galactosidase A (Homo sapiens) (UniProt P06280); experiment: Counterscreen for Glucocerebrosidase Inhibitors: qHTS Assay for Human alpha-Galactosidase at pH 4.5 (AID 992); further: 0% is about no effect
Outline: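 Steps: enzyme (2 nM final), then compound across 0.7 nM to 77 uM, then 80 uM fluorogenic galactopyranoside substrate; incubate 20 min at room temperature; quench at pH 10; measure fluorescence at 365/440 nm.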

[16] = biological target: alpha-glucosidase (Oryza sativa, rice) (UniProt Q653V4); experiment: Counterscreen for Glucocerebrosidase Inhibitors: qHTS Assay for Rice alpha-Glucosidase at pH 5.0 (AID 997);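 further: 0% = full activity with enzyme and -100% = basal without enzyme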
Outline: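 Endpoint fluorogenic assay at pH 5.0: compounds (0.7 nM to 77 uM) titrated against 4 nM rice enzyme and 400 uM 4-MU-alpha-glucoside for 20 min at room temperature; NaOH/glycine stop, read ex 365/em 440 nm, Hill-fitted AC50.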

[17] = Validation of Assay for Modulators of Lamin A Splicing (AID 1459; active means well fitted curve in the direction sought with a large enough effect in the signal ratio; the % refers to the signal ratio;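 further: cells exposed to compound for two days before reading; 0% is about no effect; ratio rise marks activators and ratio drop marks inhibitors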)
Outline: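 HeLa S3 lamin A-EGFP/DsRed2 stable clone, 600 cells/well, Opti-MEM 2% FBS; compounds by pin tool; 48 hrs, 37 °C/5% CO2; Acumen 488 nm scan, objects 10-100 um; GFP/RFP intensity ratio.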

[18] = qHTS Assay for Lipid Storage Modulators (AID 1519; calls by dose curve); details: Drosophila S3 cells, BODIPY lipid droplet/cell ratio, laser cytometry, cells loaded with oleic acid
Outline: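 Cells seeded at 5,000 per well were treated with compounds over a concentration series and loaded with oleic acid (400 uM, as added). Lipid droplet fluorescence (488 nm excitation, 500-530 nm channel) was read by laser-scanning cytometry and normalized to 20 uM Triacsin C.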

[19] = biological target: DNA repair nuclease/redox regulator APEX1 (Homo sapiens) (UniProt P27695); experiment: qHTS Validation Assay for Inhibitors of the Human Apurinic/apyrimidinic Endonuclease 1 (APE1) (AID 1705; further: potency means the concentration at half of the fitted maximal effect)
Chain of DNA repair nuclease/redox regulator APEX1 (Homo sapiens) (P27695 whole entry, looked up): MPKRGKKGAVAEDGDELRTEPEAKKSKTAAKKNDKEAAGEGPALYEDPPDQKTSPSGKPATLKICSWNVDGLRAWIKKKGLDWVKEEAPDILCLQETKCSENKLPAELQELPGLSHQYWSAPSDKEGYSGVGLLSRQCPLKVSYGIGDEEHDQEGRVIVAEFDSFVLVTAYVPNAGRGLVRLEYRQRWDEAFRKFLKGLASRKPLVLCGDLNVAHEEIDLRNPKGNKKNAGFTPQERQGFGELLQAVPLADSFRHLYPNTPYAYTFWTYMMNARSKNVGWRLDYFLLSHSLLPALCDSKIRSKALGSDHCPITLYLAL
Outline: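 qHTS, 1536-well. APE1 + cpd 15 min RT → 50 nM TAMRA/BHQ-2 THF-abasic dsDNA substrate → kinetic fluorescence, 3 reads/60 s; delta(read3−read1) = reaction progress. No-enzyme buffer = negative control.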

O=C(Nc1cc(C(=O)Nc2ccc(S(=O)(=O)O)cc2S(=O)(=O)O)cc(C(=O)Nc2ccc(S(=O)(=O)O)cc2S(=O)(=O)O)c1)Nc1cc(C(=O)Nc2ccc(S(=O)(=O)O)cc2S(=O)(=O)O)cc(C(=O)Nc2ccc(S(=O)(=O)O)cc2S(=O)(=O)O)c1
activity change, negative = inhibition [1]: 5.96% (inactive) | Potency [2]: 31.6 µM (active) | activity change, negative = inhibition [3]: 1.34% (inactive) | activity, negative = inhibition [4]: -91.7% (active) | Potency [5]: > 46 µM (inactive) | Potency [6]: > 46 µM (inactive) | Potency [7]: inactive | outcome [8]: inactive | Potency [9]: 7.94 µM (active) | Potency [10]: inactive | Potency [11]: inactive | Potency [12]: inactive | Potency [13]: inactive | outcome [14]: inactive | outcome [15]: inactive | outcome [16]: inactive | outcome [17]: inactive | activity change, negative = inhibition ([18]; at 57.5 µM (top of the series)): 10.5% (inactive) | max response ([18]; measured here: cell count channel max response): -19.5% | max response ([18]; measured here: lipid channel max response): -13.3% | Potency [19]: 2.51 µM (active)
